Data as given in PubChem BioAssay (NCI).
Compounds without any hit were thinned out: in the full panel of roughly 83,000, 20% have a hit.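 Testing used 96-well plates and a 48-hour single-concentration exposure. Example: -40 means 40% of the starting cells died.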 Unmarked numbers belong to inactive results. Active and inactive are the calls of the source. Rule for the calls: active = growth percent below 10; inactive = the rest.

Assays:
Assay in all cases: NCI-60 one-dose screen, 48 h (100 = growth as untreated, 0 = no growth, -100 = all killed)
Settings in all cases: 10 µM
SK-MEL-2 melanoma = system: SK-MEL-2 melanoma
EKVX NSCLC = system: EKVX NSCLC
SN12C renal = system: SN12C renal
UO-31 renal = system: UO-31 renal
TK-10 renal = system: TK-10 renal
ACHN renal = system: ACHN renal
CAKI-1 renal = system: CAKI-1 renal
A498 renal = system: A498 renal
CCRF-CEM leukemia = system: CCRF-CEM leukemia
MOLT-4 leukemia = system: MOLT-4 leukemia

Row | Structure (SMILES) | growth (SK-MEL-2 melanoma) | growth (EKVX NSCLC) | growth (SN12C renal) | growth (UO-31 renal) | growth (TK-10 renal) | growth (ACHN renal) | growth (CAKI-1 renal) | growth (A498 renal) | growth (CCRF-CEM leukemia) | growth (MOLT-4 leukemia)
1 | COc1cc(/C=C/C(=O)c2ccc(C(F)(F)F)cc2)ccc1Oc1nc(Nc2ccc(F)cc2)nc(N(C)C)n1 | 78.4% | 66% | 69.6% | 50.3% | 88.5% | 84.2% | 69.6% | 94.4% | 64.8% | 40.7%
2 | CC(=O)Nc1ccc(-n2cnc3cc(-c4ccc(O)cc4)ccc32)cc1F | 36.3% | 60.6% | 21.5% | 20.7% | 49.2% | 20.4% | 17.9% | 72.4% | 8% (active) | -0.0266% (active)
3 | Cc1ccc(/C=C/C(=O)c2ccc(NC(=O)CSc3nnc(-c4c[nH]c5ccccc45)n3-c3ccccc3)cc2)c(C)c1 | 87.7% | 63.7% | 27.1% | 65.9% | 73.4% | 59.5% | 66.9% | 106% | 83.1% | 43.6%
4 | O=C1Nc2cc(-c3ccc(NC(=O)c4cccs4)cc3)ccc2/C1=C/c1ccc[nH]1 | 83.5% | 55.2% | 65.3% | 82.1% | 112% | 82% | 89.7% | 151% | 41.8% | 37.4%
5 | COc1ccc(C(=O)/C=C/c2cc(C(F)(F)F)cc(C(F)(F)F)c2)cc1S(N)(=O)=O | -73.8% (active) | -93% (active) | -59.3% (active) | -100% (active) | -89.8% (active) | -96.2% (active) | -83% (active) | 2.73% (active) | 10.7% | 2.98% (active)
6 | O=S(=O)(Nc1ncccn1)c1ccc(-n2c(-c3ccccc3)nc(-c3ccccc3)c2-c2ccccc2)cc1 | 106% | 76.9% | 92.4% | 62.2% | 94.6% | 97.3% | 84.2% | 81.9% | 75.7% | 92.1%
7 | Nc1nc(Nc2ccc(Cl)cc2)nn1Cc1cccc(Br)c1 | 27.2% | 22.3% | 41.1% | 18.2% | 61.1% | 22.8% | 26.9% | -1.15% (active) | 34.3% | 20.1%
8 | COc1ccc(-c2cc(-c3cc(C(=O)c4ccc(Br)cc4)n4ccc(C)cc34)nc(N)c2C#N)cc1 | 107% | 89.8% | 92.9% | 64.3% | 132% | 81.8% | 68.1% | 134% | 98.2% | 101%
9 | COc1cc2c3c(n(CCCNCCO)c(=O)c2cc1OC)-c1nc2c(cc1C3=O)OCO2 | 116% | 79% | 8.45% (active) | 24.4% | 85.5% | 2.56% (active) | 7.66% (active) | 69.3% | 8.64% (active) | -14.4% (active)
10 | O=C1Nc2cc(-c3ccc(NC(=O)c4cccc([N+](=O)[O-])c4)cc3)ccc2/C1=C/c1ccc[nH]1 | 51.4% | 66.5% | 101% | 67.2% | 108% | 59.6% | 97.8% | 149% | 91.2% | 73.8%
11 | COc1cc(C2CC(c3ccccc3)=Nc3c(N)nc(N)nc3N2)ccc1Oc1nc(Nc2ccc(F)cc2)nc(N(C)C)n1 (stereo not given) | 54.5% | 50.2% | 64.6% | 46.6% | 82.6% | 38.5% | 39.3% | 94.4% | 25.4% | 1.45% (active)
12 | Cc1cc(C)cc(Oc2cccc(-c3c(C)nnn3C3CCN(CCN(C)C)CC3)n2)c1 | 38.7% | 39.7% | 41.4% | 15.8% | 21.1% | 26.2% | 7.83% (active) | 56.4% | 16.7% | 30.8%
13 | Cc1ccc2nc3c(nc2c1)c1cc(I)ccc1n3CCN(C)C | 52.2% | 30.9% | 21.4% | 8.11% (active) | 48.9% | 6.64% (active) | 8.68% (active) | 62.9% | 32.7% | 10%
14 | CC(C)Sc1nc(NC2CC2)c(C#N)c(-c2ccccc2)n1 | 97.7% | 77.4% | 77.5% | 79.4% | 92.9% | 53.5% | 56.8% | 99.3% | 96.3% | 102%
15 | C=C[C@@]12CN3CC[C@]1(O)[C@@](C(=O)OC)(CO2)c1[nH]c2ccccc2c1C3 | 86.1% | 53.5% | 67.5% | 69.5% | 97% | 73.6% | 70.1% | 81.8% | 55.3% | 76.7%
16 | Cc1ccn2c(C(=O)c3ccc(Br)cc3)cc(-c3cc(-c4ccc(N(C)C)cc4)c(C#N)c(N)n3)c2c1 | 81.1% | 68.2% | 76.5% | 63.3% | 98.9% | 71.5% | 67.2% | 91.9% | 94.3% | 94%
17 | Oc1ccc(/C=C2\CCCc3cc4ccc(O)cc4[o+]c32)c(O)c1 | 37.2% | 65.9% | 26.5% | 51.9% | 92.3% | 29.3% | 40.2% | 130% | 39% | 28.5%
18 | Cc1noc2c(Cc3ccccc3)nn(CC(=O)N/N=C/c3ccc(Br)cc3)c(=O)c12 | 106% | 65.8% | 8.51% (active) | -32.3% (active) | 17.8% | 6.21% (active) | 58.4% | -62.4% (active) | 96.8% | 93.9%
19 | Cc1ccc(-c2cc(C(=O)N=Nc3c(O)[nH]c4ccccc34)c3ccccc3n2)cc1 | 101% | 38.4% | -9.28% (active) | 51.6% | 63.4% | 25.8% | 24.3% | 88.2% | 22.9% | 31.7%
20 | COc1cc2c3c(n(CCCN4CCOCC4)c(=O)c2cc1OC)-c1nc2c(cc1C3=O)OCO2 | 111% | 48.8% | 8.3% (active) | 15.3% | 79.5% | -11.7% (active) | 6.77% (active) | 76.9% | 14.4% | 24.7%
21 | Cc1ccc2nc(-c3ccc(-c4nnc(SCC(=O)Nc5ccc(Cl)cc5)o4)cc3)[nH]c2c1 | 95% | 58.7% | -3% (active) | 56.6% | 38.1% | 7.34% (active) | 21.7% | 73.9% | 58.8% | 35.6%
22 | O=c1oc2ccc(-c3ccc(F)cc3F)cc2c(=O)n1-c1ccc(Cl)c(C(F)(F)F)c1 | -62% (active) | -4.43% (active) | -15% (active) | -3.08% (active) | 15.3% | -10.9% (active) | -15.8% (active) | -17.6% (active) | -5.71% (active) | -8.23% (active)
23 | O=C(Nc1cc(Cl)cc(Cl)c1)Nc1cc(Cl)cc(Cl)c1 | -48.4% (active) | -12% (active) | -34.3% (active) | -8.17% (active) | 0.158% (active) | -19.4% (active) | -32.4% (active) | -18.3% (active) | -33.5% (active) | -36.2% (active)
24 | O=C(c1ccc(O)cc1)C1[C@H](c2ccccc2Br)[C@@H](c2ccccc2)NC12C(=O)Nc1ccc(Br)cc12 (stereo not given in full) | 38.1% | 32% | 15.1% | 35.8% | 76.2% | 37.9% | 24.1% | 80.5% | 31.4% | 11%
25 | CCCCSc1nc(Nc2ccc(/C(C)=N/NC(N)=S)cc2)c(C#N)c(-c2ccc(F)cc2)n1 | 72.9% | 57.5% | 29.2% | 19.6% | 46% | 14.5% | 45.2% | 63.1% | 55.3% | 63.6%
26 | COc1ccc(/C(CSc2nnc(-c3c[nH]c4ccccc34)n2-c2ccccc2)=N/O)cc1 | 5.87% (active) | 15.1% | 45.8% | 18.2% | 42.7% | 22.3% | 20.1% | 69.8% | 16.5% | 16.7%
